tested on: Plasmodium falciparum Sir2 (PF13_0152, Sir2A); experiment: Plasmodium falciparum Sir2A binding compounds – biochemical, small-molecule microarray, 635 nm fluorescence, primary screen (AID 1098); settings: fluorescence 635 nm, higher = more signal;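 also: score merges spot fluorescence intensity with its signal-to-noise ratio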

Point of comparison: `C[C@]1(C(=O)O)c2ccccc2C(=O)N(Cc2ccc(OC(F)(F)F)cc2)[C@H]1c1ccc(CO)cc1`, composite z-score 0.0634. Against it:
- CN1C(=O)[C@@]2(Cc3ccccc3)N=C(c3ccc(OCCCO)cc3)O[C@H]2c2ccccc21 — higher, 0.318
- COCCCNC(=O)[C@@]1(Sc2ccc(C)cc2)CC(=O)N(C(C)C)[C@@H]1c1ccc(CO)cc1I — higher, 1.03
- CC(C)C(=C=CC[C@@H](O)c1cccc(OCCO)c1)C[C@@H](O)COCc1ccccc1 — higher, 1.04
- COC(=O)[C@@]1(Cc2ccccc2)[C@H]2c3cc(C(=O)N4CCCC4)n(CCSCCO)c3C[C@H]2CN1C(=O)c1ccccc1 — higher, 0.809
- CCOC(=O)C1=C[C@@H](C(C)(C)C)N(S(=O)(=O)c2ccc(C)cc2)[C@H]1c1cccc(Cl)c1 — higher, 0.758
- C=C[C@H](C)[C@H](OC(=O)Nc1ccc(OC)cc1)c1ccc(OCCO)cc1 — higher, 0.515

Reference: PubChem BioAssay
